# Activity calls are given as the source filed them. No rule for the calls is given here.
# Experiment: PubChem AID 434992
compound,measurement,value
FC(F)(F)c1ccc2c(c1)Nc1ccccc1S2,outcome,inactive

# Reference: PubChem BioAssay AID434992 (The Scripps Research Institute Molecular Screening Center, 2010)
